Test [1] relates to XIP peptide (Xip251-270) binding. The experiment in a line: XIP fragment 251-270 binding compounds – biochemical, small-molecule microarray, fluorescence 635/667 nm, 0.1 µg/mL protein, primary screen (AID 1182). Conditions: fluorescent protein binding, 635 nm, higher = more signal, called active from +8 up or from −8 down.
The subject of another test is XIP peptide (Xip251-270). The experiment in a line: compounds binding XIP fragment 251-270 – biochemical, small-molecule microarray, fluorescence 635/667 nm, 0.5 µg/mL protein, primary screen (AID 1183). Conditions: fluorescence 635 nm, higher = more signal.
Test [2] in a line: blood-stage malaria parasite viability loss – strain 3D7, DAPI fluorescence, 100 nL, primary screen (AID 1184).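 Also: parasites grown inside human red blood cells in medium with human serum.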 Conditions: P. falciparum 3D7 growth, 3 d, higher = more signal.
Test [3] has as its target Homeobox protein Hox-A13 (Mus musculus) (UniProt Q62424). The experiment in a line: disruptors of Hoxa13 oligonucleotide interaction – biochemical, fluorescence polarization, labeled oligonucleotide, primary screen (AID 1185). Conditions: Hoxa13:DNA binding, 15 min, higher = more signal, called active from +8 up or from −8 down.
The nature of test [4]: blockers of DNA damage checkpoint Chk1 activation – imaging, HeLa, hydroxyurea, phospho-Chk1 antibody, percent positive cells, primary screen (AID 1186). Conditions: hydroxyurea-induced phospho-Chk1 immunofluorescence imaging, higher = more signal.
A short description of test [5]: blockers of DNA damage checkpoint Chk1 activation – imaging, HeLa, hydroxyurea, phospho-Chk1 nuclear intensity, primary screen (AID 1187). Conditions: hydroxyurea-induced phospho-Chk1 immunofluorescence imaging, higher = more signal.

The source made the active and inactive calls. Unless noted, no rule for the calls is given here.

Chain of Homeobox protein Hox-A13 (Mus musculus) (Q62424 whole entry, looked up): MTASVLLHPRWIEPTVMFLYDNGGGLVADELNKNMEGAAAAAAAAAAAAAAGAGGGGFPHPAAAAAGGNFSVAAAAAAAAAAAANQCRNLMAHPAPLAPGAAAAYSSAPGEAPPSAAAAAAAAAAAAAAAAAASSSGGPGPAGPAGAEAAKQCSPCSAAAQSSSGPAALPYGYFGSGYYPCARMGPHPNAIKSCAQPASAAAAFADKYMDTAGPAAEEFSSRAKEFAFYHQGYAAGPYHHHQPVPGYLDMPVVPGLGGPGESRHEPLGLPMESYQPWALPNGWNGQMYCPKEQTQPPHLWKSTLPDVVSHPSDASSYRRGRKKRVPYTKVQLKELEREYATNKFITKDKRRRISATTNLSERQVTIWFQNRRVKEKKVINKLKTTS

In the case of `Cc1c(NC(=O)CC#N)c(=O)n(-c2ccccc2)n1C`, the results for the composite z-score (in test [1]; with XIP peptide (Xip251-270)) were 0.248 (inactive) and 0.0029, respectively. Also, the z-score in test [2] was -0.0049; in test [3], -0.631 (inactive); in test [4], 0.123 (inactive); in test [5], 0.239 (inactive).
For `COc1ccc(C#Cc2ccc3c(c2)[C@]2(C(=O)N3)[C@H](C(=O)NC[C@H](O)c3ccccc3)[C@H]3C(=O)O[C@H](c4ccccc4)[C@H](c4ccccc4)N3[C@@H]2c2ccccc2OCCO)cc1`, the composite z-score in test [1] was 0.0376 (inactive); with XIP peptide (Xip251-270), 0.881. Moreover, the z-score in test [2] is -1.01; in test [3] it was -2.33 (inactive); in test [4], -0.166 (inactive); in test [5], -0.118 (inactive).
In the case of `C=C[C@@H](COC(C)=O)N(Cc1ccc([N+](=O)[O-])cc1)S(=O)(=O)c1ccc(Br)cc1`, the composite z-score was 0.13 (inactive) in test [1] and 0.656 with XIP peptide (Xip251-270). Also, the z-score in test [2] is 0.242; in test [3] it was -3.25 (inactive); in test [4], -0.617 (inactive); in test [5] it was -0.411 (inactive).
Turning to `CC(=O)Nc1cc(Br)ccc1C(=O)O`, the composite z-score was 1.16 (inactive) in test [1] and 0.53 in the test with XIP peptide (Xip251-270). Further, the z-score in test [2] is 1.96; in test [3], 0.273 (inactive); in test [4], 0.1 (inactive); in test [5], 0.0714 (inactive).
On to `COc1ccc(CCNC(=O)[C@@]2(c3ccc([N+](=O)[O-])cc3)CC(=O)N(CC34CC5CC(CC(C5)C3)C4)[C@@H]2c2ccc(CO)cc2)cc1`, for which the composite z-score in test [1] was 0.349 (inactive); with XIP peptide (Xip251-270) it was 0.735. In addition, the z-score in test [2] was -1.79; in test [3], -2.31 (inactive); in test [4], -0.42 (inactive); in test [5], -0.458 (inactive).
On to `[N-]=[N+]=Nc1ccccc1[C@@H]1OC(c2ccc(OCCCO)cc2)=N[C@]1(CCS(=O)(=O)c1ccccc1)C(=O)N1CCOCC1`, for which the values for the composite z-score (in test [1]; in the test with XIP peptide (Xip251-270)) were 1.12 (inactive) and 0.731, respectively. Moreover, the z-score in test [2] is -2.09; in test [3] it was -1.96 (inactive); in test [4], 0.0445 (inactive); in test [5], 0.143 (inactive).
As to `COc1ccc(C(=O)Nc2cccc(CN3C(=O)[C@@]4(O[C@@H](CCn5cc(CCO)nn5)[C@H]([Si](C)(C)c5ccc(OC)cc5)[C@H]4C)c4ccccc43)c2)cc1`, the composite z-score in test [1] was 0.201 (inactive); with XIP peptide (Xip251-270) it was 0.393. Moreover, the z-score is -2.65 in test [2], -3.85 (inactive) in test [3], 0.103 (inactive) in test [4] and 0.199 (inactive) in test [5].
As for `O=C1O[C@@H](c2ccccc2)[C@@H](c2ccccc2)N2[C@@H](c3ccc(OCCO)cc3)[C@]3(C(=O)Nc4ccc(C#CC5=CCCCC5)cc43)[C@@H](C(=O)O)[C@H]12`, the composite z-score is 0.383 (inactive) in test [1] and 0.504 with XIP peptide (Xip251-270). In addition, the z-score is 0.287 in test [2], -3.99 (inactive) in test [3], 0.419 (inactive) in test [4] and 0.542 (inactive) in test [5].
As for `N[C@@H](Cc1ccccc1)Cn1cc(-c2ccccc2)nn1`, the composite z-score in test [1] was -0.259 (inactive); in the test with XIP peptide (Xip251-270), -0.533. For the same compound, the z-score in test [2] was 0.942; in test [3], -0.823 (inactive); in test [4], 0.201 (inactive); in test [5], 0.117 (inactive).
Consider `O=C(CS)NCCCCCCNC(=O)[C@H]1C[C@H]2C(=O)N3CCC[C@H]3C(=O)N2[C@H]1c1cccc(OCCO)c1`, for which the results for the composite z-score (in test [1]; with XIP peptide (Xip251-270)) were 0.517 (inactive) and 0.773, respectively. For the same compound, the z-score is -0.0979 in test [2], -3.15 (inactive) in test [3], -0.188 (inactive) in test [4] and -0.318 (inactive) in test [5].
Take `CC(C)c1ccc(NN2C(C(O)c3cccc(O)c3)C=CC3C(=O)N(c4ccccc4)C(=O)C32)cc1` (configuration not stated): the composite z-score in test [1] was 0.305 (inactive); in the test on XIP peptide (Xip251-270), 0.668. For the same compound, the z-score in test [2] is -0.0362; in test [3], -4.3 (inactive); in test [4] it was 0.999 (inactive); in test [5] it was 0.88 (inactive).
For `CCCCCN1CC=CC23O[C@@H]4/C=C\CCCOC(=O)C4[C@H]2C(=O)N(CCCCCCO)[C@@H]3C1=O` (some centres not stated), the composite z-score in test [1] is 0.403 (inactive); in the test on XIP peptide (Xip251-270), -0.0516. For the same compound, the z-score in test [2] is -1.13; in test [3] it was -5.27 (inactive); in test [4], -0.792 (inactive); in test [5] it was -0.702 (inactive).
Regarding `CN(C)CCCCCCNC(=O)[C@H]1C[C@H]2C(=O)N[C@@H](CCCCN)C(=O)N2[C@H]1c1ccc(O)cc1`, the values for the composite z-score (in test [1]; with XIP peptide (Xip251-270)) were 5.07 (inactive) and 0.937, respectively. Further, the z-score in test [2] is -0.511; in test [3] it was -0.281 (inactive); in test [4], -0.111 (inactive); in test [5] it was 0.501 (inactive).
Consider `CCOC(=O)C1=CCC(c2ccc([N+](=O)[O-])cc2)N(S(=O)(=O)c2ccc(C)cc2)C1` (configuration not stated), for which the composite z-score in test [1] is -0.15 (inactive); in the test on XIP peptide (Xip251-270) it was 0.27. Further, the z-score is -1.3 in test [2], -1.24 (inactive) in test [3], -0.021 (inactive) in test [4] and 0.144 (inactive) in test [5].
Regarding `CCN(CC)c1ccc(N2CC=CC34O[C@@H]5C=CCCOC(=O)C5[C@H]3C(=O)N(CCCCCO)[C@@H]4C2=O)cc1` (some centres not stated), the composite z-score in test [1] was 0.235 (inactive); with XIP peptide (Xip251-270), -0.782. Moreover, the z-score is 0.315 in test [2], -5.22 (inactive) in test [3], 0.234 (inactive) in test [4] and 0.711 (inactive) in test [5].
Consider `Cc1ccccc1C(O)C1C=CC2C(=O)N(C)C(=O)C2N1N1CCCCC1` (configuration not stated), for which the composite z-score was 0.547 (inactive) in test [1] and 0.576 with XIP peptide (Xip251-270). Also, the z-score in test [2] is 0.737; in test [3], -6.67 (inactive); in test [4] it was 0.193 (inactive); in test [5], -0.0403 (inactive).
Consider `CC(C)N1C(=O)[C@@]2(c3ccc([N+](=O)[O-])cc3)CC(=O)N(CC34CC5CC(CC(C5)C3)C4)[C@@H]2c2ccc(CO)cc21`, for which the figures for the composite z-score (in test [1]; with XIP peptide (Xip251-270)) were -0.43 (inactive) and 0.52, respectively. For the same compound, the z-score in test [2] is 0.115; in test [3], -0.734 (inactive); in test [4], 0.18 (inactive); in test [5], -0.0138 (inactive).
Regarding `COCCOC(=O)N1C(=O)[C@@]2(c3cc(C#CCNC(N)=O)ccc31)[C@H](c1ccc(OCCO)cc1)N1[C@H](c3ccccc3)[C@H](c3ccccc3)OC(=O)[C@H]1[C@@H]2C(=O)N1CCc2cc(OC)c(OC)cc2C1`, the composite z-score was -0.254 (inactive) in test [1] and 0.229 with XIP peptide (Xip251-270). In addition, the z-score in test [2] was -0.605; in test [3], 1.91 (inactive); in test [4] it was -0.102 (inactive); in test [5], 0.15 (inactive).
For the compound `CCOC(=O)C1=CC[C@@H](c2ccccc2)N(S(=O)(=O)c2ccc(C)cc2)[C@H]1C(=O)OCC`, the composite z-score was 0.414 (inactive) in test [1] and -0.404 in the test on XIP peptide (Xip251-270). The z-score in test [2] was -0.799; in test [3], -5.23 (inactive); in test [4] it was 0.0256 (inactive); in test [5], -0.831 (inactive).
Regarding `CCCCC(CC)C(O)C1C=CC2C(=O)N(c3ccccc3)C(=O)C2N1Nc1ccccc1` (configuration not stated), the values for the composite z-score (in test [1]; in the test on XIP peptide (Xip251-270)) were -0.147 (inactive) and 0.216, respectively. Further, the z-score in test [2] was -0.392; in test [3], -1.89 (inactive); in test [4], -0.335 (inactive); in test [5] it was -0.23 (inactive).
In the case of `CCOC(=O)C1=CC[C@@H](c2ccccc2Cl)N(S(=O)(=O)c2ccc(C)cc2)C1`, the composite z-score in test [1] is 0.792 (inactive); in the test with XIP peptide (Xip251-270) it was 0.488. Also, the z-score in test [2] was -2.06; in test [3] it was -2.78 (inactive); in test [4], -1.55 (inactive); in test [5], -1.77 (inactive).
For `C=CC(=C)C1=CCO[C@@H]1[C@H]1CCCN1S(=O)(=O)c1ccccc1[N+](=O)[O-]`, the composite z-score in test [1] is 0.162 (inactive); with XIP peptide (Xip251-270) it was 0.281. The z-score is -1.51 in test [2], -2.41 (inactive) in test [3], -0.0283 (inactive) in test [4] and 0.0588 (inactive) in test [5].

The record behind these values is PubChem BioAssay.
